# In PubChem BioAssay AID1259389 (Center for Chemical Genomics, University of Michigan, 2018):
# Out of some 100,000 compounds screened, about 620 (0.62%) were called active. The sample holds actives, similar compounds and a random draw of the others, so the mix is not that of the screen. A number with no mark means an inactive call. How the source made its calls: active means z-score of 3 or more in at least 2 runs; inactive means the rest.
# Assay: TAR RNA-Tat peptide displacers, HIV-1, primary screen, biochemical, FRET, FAM/TAMRA-labeled Tat (AID 1259389)
# Details: HIV-1 TAR RNA, Tat peptide displacement FRET; active compounds read high
row,SMILES,z-score
1,CCC(CC)n1[nH]c(=O)c2c1NC(=O)CSC2c1ccc(Br)cc1 (stereo not given),0.25
2,Cc1nn2c3cc(N4CCNCC4)ccc3nc2c2ccccc12,3.84 (active)
3,C#CCOc1ccc(C2SCC(=O)Nc3n[nH]c(C)c32)cc1OC (stereo not given),1.62
4,CN1CC=C(c2noc(CCC(=O)Nc3ccc(Cl)cn3)n2)CC1,1.39
5,CC(=O)N[C@H]1CN2CC[C@H](O)[C@@H]2[C@@H](O)[C@@H]1O,0.34
6,C=CCOc1ccc(C2SCC(=O)Nc3n[nH]c(C)c32)cc1 (stereo not given),1.1
7,CC(C)(C)[C@]1(O)C[C@@H]2OC(=O)C[C@@]23C(=O)O[C@@H]2OC(=O)[C@H](O)[C@]213,2.75
8,CCC1c2cccn2-c2ccccc2CN1C(=O)Nc1ccc(F)c(Cl)c1 (stereo not given),1.12
9,c1ccc2sc(N3CCNCC3)nc2c1,-0.36
10,O=C(O)C1CSC(c2cccnc2)N1 (stereo not given),3.48 (active)
